PrP UTR inh: inhibition of PrP 5' UTR reporter expression. cell-based PrP 5' UTR mRNA reporter, plate reader. inhibition, % (test concentration not listed). 0.35% of 340,000 active. AID 488862, 2010; in the data active = inhibition above about 52%; also: 0 = median of the neutral control wells
Sa RN4220 lethal: growth inhibition of S. aureus RN4220, primary screen, OD600; 0.33% of 330,000 active; AID 1259311, 2017; 16 h; inhibition, % (concentration not given with the values); in the data active = inhibition above about 85%;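 also: plate controls were untreated cells for no effect and reference antibiotic for full effect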
PrPC surface inh: inhibitors of human cell surface prion protein PrPC, primary screen, cell-based, TR-FRET. AID 720596, 2013. 0.43% of 370,000 active. TR-FRET read-out. inhibition, % at 13.8 µM; in the data active = inhibition above about 24%; also: 0% = median of the test wells and 100% = reference compound wells
ugtP null kill: growth inhibition of ugtP-null S. aureus, primary screen, RN4220 ugtP deletion, OD600; 0.54% of 330,000 active; growth inhibition, % (concentration not given with the values); 16 h; in the data active = growth inhibition above about 68%;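 also: plate controls were untreated wells for no effect and antibiotic for full effect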
PfHsp40 yeast: rescue of yeast from PfHsp40 toxicity, primary screen, S. cerevisiae, ATP luminescence; S. cerevisiae expressing PfHsp40, growth rescue; AID 504582, 2011; 0.68% of 340,000 active; growth rescue, % at 12.5 µM; in the data active = growth rescue above about 28%, passing the limit was not always enough;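 also: yeast W303a lacking pdr1 and pdr3 grown in galactose medium; growth measured after three days at 30 °C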
CCHFV vOTU inh: CCHFV vOTU protease inhibitors, primary screen, biochemical, Pep-AMC substrate, fluorescence. inhibition, % at 11.5 µM. Crimean-Congo hemorrhagic fever virus L polyprotein viral ovarian tumor (vOTU) protease …. 0.55% of 370,000 active; in the data active = inhibition above about 30%; also: 0% = vehicle wells with enzyme and 100% = no enzyme wells
An asterisk follows results filed as active; · = no result given. Most compounds without a hit are left out; they make up all but 2.1% or so of the library.

SMILES	PrP UTR inh	Sa RN4220 lethal	PrPC surface inh	ugtP null kill	PfHsp40 yeast	CCHFV vOTU inh
CSc1ccc(Cl)c(C(=O)NCCOc2cc(C)ccc2C(C)C)c1	-20.6	97.5*	1.3	98.8*	1.4	-9.0
COc1ccccc1N(CC(=O)Nc1cccc(C(F)(F)F)c1)S(C)(=O)=O	-15.9	4.3	-9.7	0.8	0.3	13.5
C/C(C=NNc1nnc2c(n1)[nH]c1c(C)cccc12)=C\c1ccco1	·	-0.1	·	0.4	·	·
COc1ccc(S(=O)(=O)Nc2ccc3c(c2)C(=O)N(C(C)CO)CC(C)C(CN(C)S(=O)(=O)c2ccc(F)cc2)O3)cc1 (stereo unspecified)	·	4.9	·	8.2	·	·
CN1CCN(c2ccc(NC(=O)c3ccc([N+](=O)[O-])o3)cc2Cl)CC1	4.3	99.3*	12.2	100.7*	-1.2	11.3
CC(C)C(NC(=O)OCc1ccccc1)C(=O)NC(C=O)Cc1ccccc1 (stereo unspecified)	·	3.1	·	-2.0	·	·
COc1cccc(NC(=O)CN(C)C(=O)CC2Sc3ccccc3NC2=O)c1 (stereo unspecified)	-14.0	1.2	-1.3	2.9	-0.1	-6.8
COC(=O)C1=C(c2cc3ccccc3o2)CC2CCC1N2C(=O)NCCCOC(C)C (stereo unspecified)	·	8.5	·	9.4	·	·
CC(CC(=O)Nc1ccc2c(c1)OCCO2)=NNC(=O)COc1ccccc1	·	5.3	·	1.0	·	·
Cc1ccnc(NC(c2ccsc2)c2ccc3ccc(C)nc3c2O)c1 (stereo unspecified)	-23.6	13.6	3.4	16.6	249.6*	22.8
C=CCC(CC(=O)NCCO)C(=O)NC(COC(=O)C(CC=C)CC(=O)OC(C)(C)C)c1ccccc1 (stereo unspecified)	·	4.2	·	1.3	·	·
Fc1ccc(C=NN2CCN(Cc3ccccc3)CC2)cc1	·	3.1	·	10.2	·	·
C#CCNC(=O)C=Cc1ccc(C)cc1	·	2.2	·	-1.1	·	·
CCCc1ccc(OCc2ccc(C(=O)NN=Cc3cccc([N+](=O)[O-])c3)o2)c(OC)c1	·	0.3	·	-3.4	·	·
CON=C/C(C#N)=C/c1ccc(OC)c(OC)c1	·	7.5	·	-3.0	·	·
CC(=NNC(=O)C1CCCC1)c1ccc(Cl)cc1Cl	·	4.3	·	7.8	·	·
COc1ccc(-c2ccc(/C=C3/C(=N)N4C=CSC4=NC3=O)o2)c([N+](=O)[O-])c1	-42.8	20.6	-0.2	94.0*	-1.6	23.9
c1ccc(-c2nnc(NC3=NCCC3)o2)cc1	-16.1	2.5	-2.9	0.6	-1.7	13.8
Cc1ccc2[nH]c(C)c(C=NNc3nc4ccccc4s3)c2c1	·	99.9*	·	99.0*	·	·
Cc1ccccc1OCCN1CCC(Cc2ccccc2)CC1	-14.4	-4.7	0.9	-13.5	59.1*	19.0
O=C(Nc1ccc(C2=NCCN2)cc1)c1ccc(C(=O)Nc2ccc(C3=NCCN3)cc2)c([N+](=O)[O-])c1	-9.5	·	-47.0	·	125.1*	11.3
CC(=NNC(=O)CCC(=O)Nc1ccccc1)c1cccs1	·	2.5	·	-2.1	·	·
O=C(NC(=S)Nc1ccc2c(c1)OCO2)c1ccc(Cl)cc1	-129.0	5.0	7.7	87.7*	-1.6	17.0
CC(=O)CSc1ccc(-c2nc3ccccc3[nH]2)cn1	-13.6	10.6	-0.1	13.7	-2.1	-1.5
CCCNC(=O)c1nnsc1S(=O)(=O)c1ccc(Cl)cc1	9.7	2.1	5.3	0.1	119.5*	14.7
SMILES	PrP UTR inh	Sa RN4220 lethal	PrPC surface inh	ugtP null kill	PfHsp40 yeast	CCHFV vOTU inh
O=C(NN=Cc1cc2c(cc1[N+](=O)[O-])OCO2)c1ccccn1	·	2.2	·	-5.8	·	·
Cc1cc(C)nc(NS(=O)(=O)c2ccc(NC(=S)NC(=O)CC(C)C)cc2)n1	-15.5	3.6	-4.2	84.4*	-1.0	13.3
O=C1OCC(CO)(CO)N=C1NNc1ccc(Cl)c(Cl)c1	-4.5	0.3	17.0	1.6	305.5*	-8.6
O=C(Nc1ccccc1F)c1ccc(Cn2cc(Cl)cn2)cc1	-24.9	-2.2	5.6	1.4	3.1	-5.0
Cc1cc(C)c(S(=O)(=O)/N=C2\C=C(NS(=O)(=O)c3ccccc3)C(=O)c3ccccc32)c(C)c1	-50.4	·	4.2	·	-1.2	20.3
COc1ccccc1NS(=O)(=O)c1cccc(C(=O)NN=Cc2ccc([N+](=O)[O-])o2)c1	·	98.5*	·	98.9*	·	·
CCc1ccc(NSc2ccccc2[N+](=O)[O-])cc1	-5.9	20.9	-9.0	8.9	45.6*	7.5
COc1ccc(OCC(=O)NNC(=S)NC(=O)C2CCCCC2)cc1	-0.2	·	-0.2	·	345.8*	13.2
CCC(=O)Nc1nc2ccccc2n1CCN1CCOCC1	-31.7	7.7	3.9	3.0	7.9	9.4
O=C1NC[C@@H]2CCCN2C1=O	·	·	4.0	·	·	-6.1
COC1CCCN(Cc2c(C(=O)N3CCc4ccccc4C3)nc3ccc(Cl)cn23)C1 (stereo unspecified)	-0.8	4.0	-3.9	7.8	1.9	3.2
O=[N+]([O-])c1c(Nc2ccccc2O)cc(Cl)c2nonc12	-22.5	98.3*	-21.2	86.9	-1.6	12.6
COc1ccc(-c2coc3c(C(=O)Nc4cc(OC)c(OC)c(OC)c4)cccc23)c(C)c1	·	·	8.4	·	·	3.7
CCN1/C(=C/c2ccc3cc(C)ccc3[n+]2CC)Sc2cc(C)ccc21	23.6	100.2*	17.8	100.4*	-3.3	1.3
CCc1ccccc1NC(=O)C1CCCN1S(=O)(=O)c1ccc(-c2ccc(=O)[nH]n2)s1 (stereo unspecified)	-12.5	95.6*	-8.9	88.3*	-0.7	10.5
O=C(NC(Cc1c[nH]c2ccccc12)C(=O)NN=Cc1cccnc1)c1cccs1 (stereo unspecified)	·	-0.5	·	-9.5	·	·
CN(C(=O)c1cccc(Nc2ccc(-c3ccc4c(c3)OCCO4)nn2)c1)C1CCCCC1	-37.9	87.7*	-1.5	99.4*	4.4	5.0
Cc1ccc(C(=O)ONc2ccc(N=O)cc2)cc1	-1.5	1.1	-3.6	100.0*	3.1	5.3
CC1CCN(C(=O)CSc2nc3ccccc3s2)CC1	-59.9	·	1.2	·	-0.8	-4.4
COc1cc(C=NNc2ccc([N+](=O)[O-])cc2)ccc1OCC(=O)Nc1ccc(C)c(C)c1	·	-24.5	·	-27.7	·	·
Nc1ccc(OCCCc2c(N)nc(N)nc2N)cc1	-27.5	·	-2.3	·	47.8*	-5.5
O=C(c1ccc2c(c1)OCO2)N(Cc1cccs1)C1(C(=O)NC2CCCCC2)CCCCC1	-25.4	9.3	-5.0	-9.8	67.5*	4.5
Cc1cccc(NC(=O)CSc2ncnc3sc4c(c23)CCCC4)c1	·	·	9.3	·	·	6.7

From PubChem BioAssay
